Measurements: the supplement of paper PMC6555819

Tests used:
Experiment in all cases: PBM binding z-score (relative to random genomic background probes); higher = stronger binding; sequences stand for … in GC…GCGATTGACAGCGTAGAATGAAGG
[1] = test system: FXR:RXRa (NR concentration 270 nM, RXRa partner concentration 90 nM)
How it was run: (§1)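 Regression normalization was applied to scanned fluorescence from custom Agilent 4×180K protein-binding microarrays. Before scanning, arrays were incubated 1 h with ligand-free nuclear receptor dimers, and binding was detected with antibodies against each partner (one per run). Binding z-scores use the random background probes as reference.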

[2] = test system: LXRa:RXRa (NR concentration 270 nM, RXRa partner concentration 90 nM)
How it was run: as §1

[3] = test system: LXRa homodimer (NR concentration 270 nM)
How it was run: as §1

[4] = test system: LXRb:RXRa (NR concentration 270 nM, RXRa partner concentration 90 nM)
How it was run: as §1

[5] = test system: LXRb homodimer (NR concentration 270 nM)
How it was run: as §1

[6] = test system: PPARa:RXRa (NR concentration 270 nM, RXRa partner concentration 90 nM)
How it was run: as §1

[7] = test system: PPARg:RXRa (NR concentration 180 nM, RXRa partner concentration 90 nM)
How it was run: as §1

[8] = test system: PPARg:RXRa 270nM:90nM, anti-RXR (NR concentration 270 nM, RXRa partner concentration 90 nM)
How it was run: as §1

[9] = test system: PPARg:RXRa 30nM:10nM, anti-RXR (NR concentration 30 nM, RXRa partner concentration 10 nM)
How it was run: as §1

[10] = test system: PPARg:RXRa 90nM:30nM, anti-RXR (NR concentration 90 nM, RXRa partner concentration 30 nM)
How it was run: as §1

[11] = test system: PPARg:RXRa DBDmut IVT, anti-RXR (DBD mutation: RXRa K156A/R161A, NR concentration 270 nM, RXRa partner concentration 90 nM)
How it was run: as §1

[12] = test system: PPARg:RXRa IVT, anti-PPARg (NR concentration 270 nM, RXRa partner concentration 90 nM)
How it was run: as §1

[13] = test system: PPARg DBDmut:RXRa IVT, anti-PPARg (DBD mutation: PPARg1 K132A/R137A, NR concentration 270 nM, RXRa partner concentration 90 nM)
How it was run: as §1

[14] = test system: PPARg DBDmut IVT, anti-PPARg (DBD mutation: PPARg1 K132A/R137A, NR concentration 270 nM)
How it was run: as §1

[15] = test system: PPARg homodimer (NR concentration 180 nM)
How it was run: as §1

[16] = test system: PXR:RXRa (NR concentration 270 nM, RXRa partner concentration 90 nM)
How it was run: as §1

[17] = test system: PXR homodimer (NR concentration 270 nM)
How it was run: as §1

[18] = test system: RARa:RXR (NR concentration 270 nM, RXRa partner concentration 90 nM)
How it was run: as §1

[19] = test system: RARa homodimer (NR concentration 270 nM)
How it was run: as §1

[20] = test system: RARb:RXRa (NR concentration 270 nM, RXRa partner concentration 90 nM)
How it was run: as §1

Sequence	PBM binding z-score [1]	PBM binding z-score [2]	PBM binding z-score [3]	PBM binding z-score [4]	PBM binding z-score [5]	PBM binding z-score [6]	PBM binding z-score [7]	PBM binding z-score [8]	PBM binding z-score [9]	PBM binding z-score [10]	PBM binding z-score [11]	PBM binding z-score [12]	PBM binding z-score [13]	PBM binding z-score [14]	PBM binding z-score [15]	PBM binding z-score [16]	PBM binding z-score [17]	PBM binding z-score [18]	PBM binding z-score [19]	PBM binding z-score [20]
CAAACTTGGTCACGAAAGGTCAAAGTCGAATGAC	5.56	6.11	5.72	5.74	2.04	5.22	4.84	5.24	2.75	4.59	2.71	4.16	0.428	0.593	4.33	6.21	1.66	6.77	3.25	4.68
TCATATAGGTAAAGGTAAAAGTCGAACGATATGA	0.715	1.06	-0.299	0.926	-0.151	2.1	2.75	3.46	4.13	3.8	3.98	3.36	1.85	1.27	0.454	0.53	0.308	0.709	1.3	0.845
CGAACTAGGTCACCGGAAGGTCAAAGTCCGCATG	6.15	5.95	4.65	5.17	0.515	6.04	9.75	7.7	5.33	7.57	7.98	8.54	0.875	0.855	8.74	5.95	2.08	7.52	2.97	5.2
GCAGACCGGTGAAACGCAGGTAACTCAGGGTGGC	-0.668	-0.615	-0.629	-0.971	-1.86	-1.17	-0.0428	-1.18	-1.16	-1.16	-0.72	-0.532	-1.77	-1.81	-1.43	-0.781	-1.17	-0.497	-1.38	-0.191
CCGACTGGGGCAGAAAGGTTACCGTACCATCCGG	0.26	0.695	-0.0357	1.01	-1.05	2.4	1.54	2.95	0.724	2.38	1.72	2.39	-1.2	-1.01	0.541	1.02	-0.429	1.79	-0.282	1.84
ATCGAAAGGTCGTGAGGTGAATATACAGAAAGGC	5.8	4.42	0.33	3.66	0.583	5.66	4.88	4.97	2	3.71	0.388	2.93	1.73	0.704	2.17	3.53	0.656	4.96	1.14	4.12
CCTTACGGATCACTCCAGGTTATAGCATCGGAGT	0.957	3.48	1.36	0.889	0.62	0.155	0.486	-0.0175	-0.194	-0.283	0.299	0.0369	0.0149	0.787	1	0.823	0.761	0.748	1.26	0.105
ATCTCTAGGTAACAAGATCAGTGAAAGAGAGGAC	0.203	0.168	0.348	0.0382	0.596	0.578	1.09	0.835	0.253	0.677	3.03	2.72	1.75	1.21	0.336	0.0521	-0.0922	0.158	1.1	0.327
CCTTACGGGTCAATGACAGGTTATAGCATTTGGA	6.33	4.45	1.11	3.68	0.333	5.07	3.44	3.62	1.13	2.5	2.52	2.91	0.126	0.222	4.22	3.44	0.512	4.2	0.757	3.97
CCTAGCAGTCCAGGGTCACTCAAGCATTTCGCTT	1.93	1.87	-0.123	2.26	-0.47	3.08	0.115	1.17	-0.788	0.355	-0.136	0.647	-1.3	-1.13	1.01	2.58	2.51e-05	3.02	-0.3	2.33
AGAATGAGGTTATTAAGATCAAGGAATTGCGGTC	1.4	1.67	0.35	1.5	0.176	2.85	1.82	2.2	0.602	1.6	2.9	2.73	1.27	0.466	0.735	1.37	0.527	1.58	1.15	1.45
CCGACTGGGGCATAAGGTTACCAGAAGCCAGCCC	0.432	1.72	-0.288	0.864	-1.26	2	2.27	3.48	1.75	2.93	3.11	3.13	-1.29	-1.2	0.743	0.265	-0.64	1.84	-0.798	1.78
GCCGCTAGGTCAGGTTGGTCAGCTAACGGGTACG	1.23	0.593	-0.167	0.545	-0.194	1.41	0.278	0.955	-0.607	0.0187	2.34	1.64	-0.905	-1.32	0.576	0.356	-0.526	0.716	-0.74	3.27
GTACCAACGTGAATAGGTCGTTGATGAGTAGGCG	-0.282	-0.216	-0.491	-0.2	-0.829	0.267	0.588	-0.017	-0.124	-0.176	-0.261	-0.148	-0.62	-0.461	-0.374	-0.0666	-0.401	0.105	-0.122	-0.00783
